Screening results (PubChem)
nsP2pro inh: blocks chikungunya virus nsP2 protease peptide cleavage | Q8JUX6 | FRET peptide cleavage, nsP2pro, fluorescence 1 h | Potency, µM (doses to about 24.9 µM), for inactives: at the top dose activity change, negative = inhibition, most hits filed as inhibitors | 31,000 compounds, 1.1% hits; further: nearly all actives have a fitted effect of over 60% in size
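FRET cleavage of 2.5 uM peptide 2 by 150 nM CHIKV protease domain at pH 8.0 (Tris, Tween 20). Compounds at 7 concentrations (up to 25 uM) preincubated 15 min. Fluorescence read after 1 h at room temperature.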
nsP2 cell sec: secondary cell-based test for CHIKV nsP2 protease inhibitors. shares compounds with nsP2pro inh. cell-based CHIKV nsP2 protease reporter assay. Potency, µM (highest dose often 51.1 µM), for the others: at the top dose activity change, negative = inhibition, usual class: inhibitors. 450 compounds, 10% hits; further: nearly all actives have a fitted effect of over 70% in size
NSP2 full ctr: full-length CHIKV NSP2 protease inhibition, selectivity. Full-length CHIKV NSP2 protease enzymatic counterscreen. Potency, µM (series often up to 50.7 µM), without a hit: top-dose activity change, negative = inhibition, most hits filed as inhibitors. shares compounds with nsP2pro inh. 410 compounds, 39% hits; further: nearly all actives have a fitted effect of over 65% in size
Furin counterscr: inhibits human furin in a CHIKV nsP2 protease selectivity counterscreen; shares compounds with nsP2pro inh; 410 compounds, 6% hits; Recombinant human furin enzymatic counterscreen, fluorogenic substrate; Potency, µM (doses to about 50.6 µM), without a hit: at the highest dose activity change, negative = inhibition, usual class: inhibitors; AID 1964102
nsP2 NS23 pep: selectivity test for CHIKV nsP2 protease inhibitors: endogenous NS2/3 peptide. shares compounds with nsP2pro inh. Purified CHIKV nsP2 protease, endogenous NS2/3 peptide cleavage. Potency, µM (series often up to 51 µM), for inactives: top-dose activity change, negative = inhibition, actives largely listed as inhibitors. 410 compounds, 34% hits. AID 1964103; further: nearly all actives have a fitted effect of over 55% in size
Papain cs: inhibits papain in a CHIKV nsP2 protease selectivity counterscreen. shares compounds with nsP2pro inh. 410 compounds, 5% hits. Potency, µM (doses to about 51 µM), without a hit: at the top dose activity change, negative = inhibition, actives largely listed as inhibitors. purified papain protease activity, enzymatic inhibition. AID 1964104
nsP2pro confirm: CHIKV nsP2 protease inhibition, confirmatory qHTS | AID 1964105 | shares compounds with nsP2pro inh | 410 compounds, 43% hits | Potency, µM (doses to about 25.5 µM), for the others: top-dose activity change, negative = inhibition, hits mostly inhibitors | CHIKV nsP2 protease enzymatic activity, qHTS; further: nearly all actives have a fitted effect of over 75% in size
HCV NS3 4A cs: inhibits HCV NS3/4A protease in an nsP2pro selectivity counterscreen | shares compounds with nsP2pro inh | HCV NS3/4A protease biochemical counterscreen | Potency, µM (top dose mostly 50.9 µM), most hits filed as inhibitors | 410 compounds, 20% hits | AID 1964106; further: nearly all actives have a fitted effect of over 55% in size
* = called active by the depositor; i = inactive; ? = inconclusive; ! = repeats disagree; [ ] = dose if it differs, or a comment. This excerpt belongs to a sample that is enriched for hits. The call rests on the fitted dose curve. On the % scale 0 is the no-effect control and ±100 the full control effect; potency means the concentration at half of the fitted maximal effect.

SMILES	nsP2pro inh	others
CC(C)=CCC[C@](C)(O[C@@H]1O[C@H](CO)[C@@H](O)[C@H](O)[C@H]1O)[C@H]1CC[C@]2(C)[C@@H]1[C@H](O)C[C@@H]1[C@@]3(C)CC[C@H](O[C@@H]4O[C@H](CO)[C@@H](O)[C@H](O)[C@H]4O[C@@H]4O[C@H](CO)[C@@H](O)[C@H](O)[C@H]4O)C(C)(C)[C@@H]3CC[C@]12C	-7%
Cn1nnnc1Sc1ncnc2scc(I)c12	2.2µM*	nsP2 cell sec=7.3µM*;NSP2 full ctr=-3%;Furin counterscr=-4%;nsP2 NS23 pep=-9%;Papain cs=-6%;nsP2pro confirm=67%;HCV NS3 4A cs=?
CCCCCCCCCCCCNCCNCCNCC(=O)O	24%[10 µM]
C=C(C(=O)OC)[C@]12O[C@@](C)(CC[C@@]3(O)/C(=C\C)C(=O)O[C@]3(C)C[C@@H]1OC(=O)C(CO)CN1CCCC1C(=O)O)CC2=O (some centres undefined)	?	nsP2 cell sec=-3%[17.6 µM];NSP2 full ctr=2.4µM*;Furin counterscr=-7%[17.3 µM];nsP2 NS23 pep=?;Papain cs=-22%[17.2 µM];nsP2pro confirm=2.1µM*;HCV NS3 4A cs=?
COc1ccc(CNC(=O)C[C@@H]2[C@H](O)CCC3[C@](C)(CO)[C@H](OC(=O)NC(C)C)CC[C@]32C)cc1 (some centres undefined)	-4%
Nc1ccc(CNc2ccc([S+](=O)([O-])Nc3nccs3)cc2)c(O)c1	i
Cn1sc(=O)n(Cc2ccccc2)c1=O	6.2µM*	nsP2 cell sec=?;NSP2 full ctr=12µM*;Furin counterscr=?;nsP2 NS23 pep=9.2µM*;Papain cs=-4%;nsP2pro confirm=4µM*;HCV NS3 4A cs=i
C=CCc1cc(OC)c(OC(C)C(O)c2ccc(O)c(OC)c2)c(OC)c1 (centres undefined)	-1%
Cc1cccc(-n2cnc3cc(C(=O)N4CCN(C)CC4)ccc32)c1	i
CCC(CC)C(=O)OC12C(OC(=O)C(C)C)C(C)C3(O)C(C=C(CO)CC4(O)C(=O)C(C)=CC43)C1C2(C)C (centres undefined)	-4%[10 µM]
O=C(O)[C@@H](O)[C@H](O)[C@H](O)[C@@H](O)C(=O)O	-2%
CC(C)(O)C1CC(=O)C2(C)C(CCC3(C)C(c4ccoc4)OC(=O)C4OC432)C12CCC(=O)OC2 (centres undefined)	0.86µM*	nsP2 cell sec=2%[17.6 µM];NSP2 full ctr=?;Furin counterscr=6%[17.3 µM];nsP2 NS23 pep=-19%[17.2 µM];Papain cs=-8%[17.2 µM];nsP2pro confirm=?;HCV NS3 4A cs=?
O=C(C(NS(=O)(=O)c1ccc2[nH]c(=O)ccc2c1)c1cccc(C(F)(F)F)c1)N(Cc1ccco1)Cc1cccs1 (centres undefined)	7.9µM*	nsP2 cell sec=142%;NSP2 full ctr=?;Furin counterscr=-1%;nsP2 NS23 pep=-22%;Papain cs=-19%;nsP2pro confirm=-20%;HCV NS3 4A cs=i
Cc1ccnc(NC(=S)N2CCN(c3cccc(C(F)(F)F)n3)CC2)c1	4%
COC(=O)C1=CO[C@@H](O[C@@H]2O[C@H](CO)[C@@H](O)[C@H](O)[C@H]2O)[C@H]2[C@@H]1C=C[C@]21C=C([C@H](C)OC(=O)/C=C/c2ccc(O)cc2)C(=O)O1	1.6µM*	nsP2 cell sec=-29%[17.6 µM];NSP2 full ctr=3.4µM*;Furin counterscr=-3%[17.3 µM];nsP2 NS23 pep=?;Papain cs=-10%[17.2 µM];nsP2pro confirm=1.3µM*;HCV NS3 4A cs=?
Cn1cc(CN2CCCC(COc3ccccc3C(=O)N3CCCCC3)C2)c2ccccc21 (centres undefined)	2%
[2H]N[C@@H](Cc1ccccc1)C(=O)N1CCC[C@H]1C(=O)N[C@@H](CCCNC(=N)N)C(=O)N1CCC[C@H]1C(=O)NCC(=O)NCC(=O)NCC(=O)NCC(=O)N[C@@H](CC(N)=O)C(=O)NCC(=O)N[C@@H](CC(=O)O)C(=O)N[C@@H](Cc1ccccc1)C(=O)N[C@@H](CCC(=O)O)C(=O)N[C@@H](CCC(=O)O)C(=O)N[C@H](C(=O)N1CCC[C@H]1C(=O)N[C@@H](CCC(=O)O)C(=O)N[C@@H](CCC(=O)O)C(=O)N[C@@H](Cc1ccc(O)cc1)C(=O)N[C@@H](CC(C)C)C(=O)O)[C@@H](C)CC	-26%[5.1 µM]
CN(CC(O)CO)C(=O)c1c(I)c(NC(=O)C(CO)CO)c(I)c(C(=O)N(C)CC(O)CO)c1I (centres undefined)	-7%
O=C1c2ccccc2NC(c2ccc(Br)o2)N1O (centres undefined)	1%
CCn1ccc(C(=O)N2CC3CC(C2)[C@H]2CCCC(=O)N2C3)n1 (some centres undefined)	4%
O=C(c1cc(Cl)c(O)c(Cl)c1)N1CS(=O)(=O)c2ccccc21	-7%
O=C(c1ccno1)N1C[C@@H]2OCC(=O)N(CC3CCCCC3)[C@@H]2C1	8%[39.2 µM]
CN1CCN(C(CN)C2CCCCC2)CC1 (centres undefined)	i
COc1cccc(-c2ccc(CN3CCCC(NC(=O)c4ccc(Cl)cc4)C3)cc2)c1 (centres undefined)	1%
O=S(=O)(NCCSc1nnnn1-c1ccccc1)c1ccc(F)cc1	3%
SMILES	nsP2pro inh	others
O=C(Cc1ccccc1)Nc1sc2c(c1C(=O)Nc1ccc(Cl)cc1)CCCC2	?	nsP2 cell sec=?;NSP2 full ctr=-21%;Furin counterscr=-4%;nsP2 NS23 pep=6.5µM*;Papain cs=-5%;nsP2pro confirm=4µM*;HCV NS3 4A cs=i
COC1(C(=O)N[C@@H](C)c2ccc(-n3cc(F)cn3)nc2)CCC(c2nc(C)cc(Nc3cc(C)[nH]n3)n2)CC1 (some centres undefined)	-2%
COc1cccc(-c2ccc(-c3nc4ccccc4c(=O)[nH]3)o2)c1	3%
CCN1CCN(c2ncc3c(n2)CCN(Cc2ccc(Br)s2)C3)CC1	46%
COc1cc(/C=C/C(=O)OCC2OC(OC3(CO)OC(CO)C(O)C3O)C(O)C(O)C2O)ccc1O (centres undefined)	-10%[10 µM]
Cc1cccc(-n2cnc3cc(C(=O)N4CCCC(C)C4)ccc32)c1 (centres undefined)	4%
Cc1ccc(-c2cn3c(n2)N(S(C)(=O)=O)CCC3)cc1	i
O=C(Nc1nc(-c2ccccc2)cs1)c1cccc(NS(=O)(=O)c2nccs2)c1	i
Cc1ccc(S(=O)(=O)Nc2cnccc2C(=O)Nc2nc(-c3cccc(Cl)c3)cs2)cc1	i
Cc1cccc(N2CCN(c3ccc(NC(=O)c4ccccc4)cc3C(=O)O)CC2C)c1 (centres undefined)	?	nsP2 cell sec=9%;NSP2 full ctr=6.5µM*;Furin counterscr=?;nsP2 NS23 pep=16µM*;Papain cs=21%;nsP2pro confirm=8µM*;HCV NS3 4A cs=3.7µM*
COc1ccc(-c2ccc3cc(C(=O)O)ccc3c2)cc1C12CC3CC(CC(C3)C1)C2	-21%
CCNC(=O)N[C@@H]1C=C[C@@H](c2c(C)nn(-c3ccc(OC)cc3)c2C)C1	0%[39.2 µM]
O=C(NCc1cccs1)c1cc2nc(-c3ccco3)cc(C(F)(F)Cl)n2n1	5.6µM*	nsP2 cell sec=14%;NSP2 full ctr=-3%;Furin counterscr=-16%;nsP2 NS23 pep=-19%;Papain cs=-2%;nsP2pro confirm=-16%;HCV NS3 4A cs=i
CC(C)C(=O)OCC(=O)[C@@]12OC(C3CCCCC3)O[C@@H]1C[C@H]1[C@@H]3CCC4=CC(=O)C=C[C@]4(C)[C@H]3[C@@H](O)C[C@@]12C (some centres undefined)	-7%
COc1ccc(-n2nc(C)c([C@@H]3C=C[C@@H](NCc4ccc(C(C)C)cc4)C3)c2C)cc1	-20%[39.2 µM]
